Data from PubChem BioAssay AID463173 (ICCB-Longwood Screening Facility, Harvard Medical School, 2010).
Among all 52,000 compounds or so, about 4,300 (8.3%) were called active. Rule as the data show it: active = survival mostly below about 52% (no sharp cut-off); inactive = mostly above about 56%. The sample as a whole holds a higher share of actives than the screen did.

tested on: DeltatarO mutant; assay: S. aureus survival, RN4220 and DeltatarO strains – OD600, teichoic acid synthesis inhibitors, primary screen (AID 463173); conditions: S. aureus RN4220 wild type/DeltatarO growth, OD600, 18 h, active compounds read low, screened at 18.75 µg/mL (by protocol)

Row | SMILES | survival
1 | Cc1c(NC(=O)c2cc(=O)c3cc(Cl)ccc3o2)c(=O)n(-c2ccccc2)n1C | 43% (active)
2 | Cn1c(C(=O)N2CCc3ccccc32)cc2sccc21 | 91% (inactive)
3 | Cc1ccc(CNC(=O)c2nc(SCc3cccc(C)c3)ncc2Cl)cc1 | 117% (inactive)
4 | COc1ccc(S(=O)(=O)Nc2cc(-c3cn4ccccc4n3)ccc2C)cc1 | 102% (inactive)
5 | CCOc1cc2sc(N3CCC(C(=O)Nc4ccc(C)cc4C)CC3)nc2cc1Br | 71% (inactive)
6 | CCOc1ccc(Cn2c(=O)oc3ccccc32)cc1 | 117% (inactive)
7 | CCc1cccc(NC(=O)c2ccc(NC(=O)N3CCSc4ncccc43)cc2)c1 | -1% (active)
8 | COc1ccc(-c2cc3nc(N)cc(=O)n3[nH]2)cc1 | 148% (inactive)
9 | COc1ccc(-c2nc(CSCC(=O)N3CCN(c4ccc(OC)cc4)CC3)c(C)o2)cc1 | 77% (inactive)
10 | Cc1cccc(CSc2ccc3nnc(CCNS(=O)(=O)c4ccccc4)n3n2)c1 | 68% (inactive)
11 | COc1cc([N+](=O)[O-])ccc1NC(=O)N1CCN(c2cc(-c3noc(C)n3)ccc2C)CC1 | 94% (inactive)
12 | COc1ccc(-c2noc(CN(C(=O)c3ccccc3Cl)C(C)C)n2)cc1 | 62% (inactive)
13 | COc1ccc(NC(=O)CN(c2cc(C)cc(C)c2)S(=O)(=O)c2c(C)noc2C)cc1Cl | 91% (inactive)
14 | CC1Cc2cc(S(=O)(=O)CCC(=O)Nc3ccc(OC(F)(F)F)cc3)ccc2N1C(=O)C1CC1 (stereo unspecified) | 85% (inactive)
15 | COc1ccc(OC)c(NC(=O)Cn2c(=O)n(Cc3nc(C)no3)c(=O)c3ccccc32)c1 | 90% (inactive)
16 | COc1cccc(CNc2ccc3c(c2)ncn3C)c1OC | 122% (inactive)
17 | COc1cc2ccccc2cc1C(=O)Nc1ccc2oc(-c3cccc(C)c3)nc2c1 | 25% (active)
18 | COc1ccc(Cl)cc1NC(=O)CN1C(=O)C(C)(C)c2cc(S(=O)(=O)N3CCCCC3)ccc21 | 70% (inactive)
19 | CC(C)C12CN3CC(C(C)C)(CN(C1)C3c1ccc(Cl)cc1)C2=O (stereo unspecified) | 39% (active)
20 | COc1ccc(OC)c2sc(N3CCN(C(=O)C4COc5ccccc5O4)CC3)nc12 (stereo unspecified) | 88% (inactive)
21 | COc1ccc(S(=O)(=O)Nc2cccc(-c3ccc(N4CCCC4)nn3)c2)cc1F | 85% (inactive)
22 | Cc1c(Cl)cccc1N1C(N)=C(C#N)C(c2cc(CN3CCOCC3)cs2)C2=C1CCCC2=O (stereo unspecified) | 128% (inactive)
23 | Cc1ccc(NC(=O)c2oc3ccccc3c2NC(=O)C23CC4CC(CC(C4)C2)C3)cc1 | 75% (inactive)

Row | SMILES | survival
24 | COc1ccccc1-c1cc2nc(C)c(CCC(=O)NCCc3ccc(SC)cc3)c(C)n2n1 | 81% (inactive)
25 | O=C(Cn1cc(S(=O)(=O)Cc2ccccc2Cl)c2ccccc21)Nc1cccc(C(F)(F)F)c1 | 75% (inactive)
26 | CCOc1ccc(N(Cc2ccccc2)C(=O)c2nc(SC)ncc2Cl)cc1 | 72% (inactive)
27 | COc1ccc(-c2nnc(SCC(=O)Oc3cc(C)ccc3C)o2)cc1 | 67% (inactive)
28 | Cc1ccc(CSc2ncc(Cl)c(C(=O)NCc3ccccc3)n2)cc1 | 79% (inactive)
29 | COc1ccc(Cl)cc1NC(=O)Cn1cc(S(=O)(=O)Cc2cccc(Cl)c2)c2ccccc21 | 83% (inactive)
30 | O=C(CSc1nc(-c2ccco2)cc(C(F)(F)F)n1)Nc1ccccc1 | 102% (inactive)
31 | COc1ccc(Cc2nc3ccccc3n2Cc2ccccc2F)cc1 | 18% (active)
32 | Cc1ccc(/C=C(\C#N)c2nc(-c3ccc(-c4ccccc4)cc3)cs2)cc1 | 57% (inactive)
33 | CCOc1ccc(NC(=O)CSc2nc(-c3ccc(OC)cc3)nc3c2Cc2c(CO)cnc(C)c2O3)cc1 | 79% (inactive)
34 | Cc1cccc(CC(=O)N2CC(=O)Nc3ccc(F)cc3C2c2ccccc2)c1 (stereo unspecified) | 53% (active)
35 | CCOc1ccccc1NC(=O)C1CCN(S(=O)(=O)c2cccs2)CC1 | 58% (inactive)
36 | CCn1c(=O)n(CC2CCC(C(=O)NC(C)C)CC2)c(=O)c2sccc21 (stereo unspecified) | 85% (inactive)
37 | CCNC(=O)CC1C(=O)N(c2ccccc2)C(=O)N1Cc1ccc(F)cc1 (stereo unspecified) | 74% (inactive)
38 | COc1cccc(CNC(=O)c2nnn(CC(=O)Nc3cc(Cl)ccc3C)c2N)c1 | 25% (active)
39 | CC(=O)c1cccc(NC(=O)CCS(=O)(=O)c2ccc(Br)s2)c1 | 43% (active)
40 | CC(C)(C)NC(=O)CSc1nnc(-c2cccs2)o1 | 102% (inactive)
41 | COc1ccc(CNS(=O)(=O)c2cnc(N)nc2)cc1 | -2% (active)
42 | COc1ccc(CCNC(=O)Cn2nc(-c3ccc(Cl)cc3)ccc2=O)cc1OC | 75% (inactive)
43 | Cc1cccn2c(=O)cc(COc3cccc(NC(=O)c4ccccc4F)c3)nc12 | -5% (active)
44 | Cc1noc(-c2ccccc2OCC(=O)Nc2ccccc2[N+](=O)[O-])n1 | 39% (active)
45 | Cc1ccc(C)c(N2CCN(C(=O)c3cc4ccc5cccnc5c4[nH]3)CC2)c1 | 95% (inactive)
46 | O=C(Cn1ncc2c3ccccc3n(Cc3cccc(Cl)c3)c2c1=O)NCc1cccs1 | 99% (inactive)

Row | SMILES | survival
47 | O=C(c1ccc2c(Cl)c3c(nc2c1)CCCC3)N1CCN(c2ccccc2F)CC1 | -3% (active)
48 | CCc1ccc2oc(-c3ccc(C)c(NC(=O)Cc4ccccc4)c3)nc2c1 | 145% (inactive)
49 | Cc1ccsc1CN(Cc1ccco1)C(=O)c1ccc(Cl)cc1 | 34% (active)
50 | c1nc(N2CCCC2)c2c3c(sc2n1)CCC3 | 70% (inactive)
51 | Cc1nn(C(C)C(=O)Nc2cccc(F)c2)c(=O)c2c1sc1ccccc12 (stereo unspecified) | 108% (inactive)
52 | CCOc1ccccc1CNC(=O)CN1C(=O)CCCc2ccccc21 | 86% (inactive)
53 | CCS(=O)(=O)N1CCc2cc(C(=O)NCc3ccc(C)cc3)ccc21 | 82% (inactive)
54 | CC(C)c1ccc(S(=O)(=O)Nc2cc3c(cc2NCc2ccccc2)n(C)c(=O)n3C)cc1 | 39% (active)
55 | COc1ccc2c(c1)CCc1c(C(=O)Nc3cnn(Cc4ccc(Cl)cc4Cl)c3)noc1-2 | 142% (inactive)
56 | O=C(CCCN1C(=O)c2cccnc2Oc2ccc(Cl)cc21)NCc1ccc(F)cc1 | 90% (inactive)
57 | CCOc1ccc(NC(=O)CCS(=O)(=O)c2ccc(Br)s2)cc1 | 82% (inactive)
58 | Cn1c(COc2ccccc2Br)nc2ccccc21 | 92% (inactive)
59 | CCOC(=O)CSc1nc2c(sc3ccccc32)c(=O)n1CCc1ccccc1 | 60% (inactive)
60 | CCOc1ccc2nc(NCCNC(=O)Nc3cccc(Cl)c3)c(C#N)cc2c1 | 82% (inactive)
61 | O=C(Nc1nc2ccc(F)cc2s1)c1nc(S(=O)(=O)Cc2ccccc2)ncc1Cl | 17% (active)
62 | Cc1ccc(C(=O)N2c3ccc(C)cc3C(C)(c3ccccc3)CC2(C)C)cc1 (stereo unspecified) | 4% (active)
63 | CCOC(=O)c1c(S(=O)(=O)N2CCCC(C(=O)NCc3ccccc3Cl)C2)c(C)n(C)c1C (stereo unspecified) | 122% (inactive)
64 | Cc1ccc(NC(=O)c2ccc(NC(=O)N3CCSc4ncccc43)cc2)c(Cl)c1 | 64% (inactive)
65 | CC1CCc2[nH]nc(C(=O)O)c2C1 (stereo unspecified) | 93% (inactive)
66 | Cc1ccc2c(c1)c(=O)c(C(=O)c1ccc3c(c1)OCO3)cn2Cc1cccc(F)c1 | 66% (inactive)
67 | COc1ccc(-c2nc3ccccc3o2)cc1NC(=O)c1cc(Br)ccc1OC | 40% (active)
68 | COc1ccc(-c2nc(-c3ccccc3)c(-c3ccccc3)[nH]2)cc1Br | 59% (inactive)
69 | CCN(CC)C(=O)CSc1nnc(Cc2ccccc2)n1CC | 50% (inactive)

Row | SMILES | survival
70 | Cc1ccc(NC(=O)c2ccco2)cc1NC(=O)CSc1ncnc2sc3c(c12)CCC3 | 54% (inactive)
71 | CCOc1ccc(Sc2cc(C(=O)NC(C)c3ccccc3)c3ccccc3n2)cc1 (stereo unspecified) | 75% (inactive)
72 | Cc1nc2c(C(=O)NCCc3ccc(Cl)cc3)cnn2c(C)c1Cc1ccc(F)cc1 | 69% (inactive)
73 | Cc1ccc(C(=O)Nc2c(C)nc3ccccn3c2=O)cc1C | 69% (inactive)
74 | O=C(CCS(=O)(=O)c1nc(-c2ccc3c(c2)OCO3)cc(C(F)(F)F)n1)Nc1ccc(Br)cc1 | 94% (inactive)
75 | Cc1ccn2c(Nc3ccccc3C)c(-c3ccncc3)nc2c1 | 85% (inactive)
76 | Cn1cc(S(=O)(=O)c2ccc(Cl)cc2)c(=O)c2cc(F)c(N3CCCC3)cc21 | 73% (inactive)
77 | O=C(Cn1c(=O)oc2cc(S(=O)(=O)N3CCCCCC3)ccc21)NCc1ccccc1Cl | 78% (inactive)
78 | CCOc1ccc(Nc2ncnc3onc(-c4ccc(Cl)cc4)c23)cc1 | 38% (active)
79 | COc1cc(-c2nc3sccn3c2Nc2c(C)cccc2C)ccc1O | 125% (inactive)
80 | Cc1ccc2nc(-c3cccs3)c(Nc3ccc4c(c3)OCCO4)n2c1 | 99% (inactive)
81 | CCC(C)c1ccc(OCC(=O)Nc2ccc(-c3nc4ncccc4o3)cc2)cc1 (stereo unspecified) | 44% (inactive)
82 | Cc1ccc(CNC(=O)CCC(=O)N2Cc3ccccc3Oc3ncccc32)cc1 | 71% (inactive)
83 | CCOc1ccc(CNC(=O)Nc2ccc3c(c2)N(C)C(=O)c2ccccc2S3)cc1 | 75% (inactive)
84 | O=C(Nc1ccc(F)cc1)[C@@H](c1ccccc1)N1Cc2ccccc2C1=O | 38% (active)
85 | Cc1ccc(-c2onc(C)c2C)cc1S(=O)(=O)NCc1ccco1 | 87% (inactive)
86 | CCc1nn(CCCC(=O)NCc2ccccc2OC)c(=O)c2cc3occc3n12 | 84% (inactive)
87 | COc1ccc(CNC(=O)c2cc3c(=O)oc4ccc(C)cc4c3s2)c(OC)c1 | 86% (inactive)
88 | CCc1ccccc1NC(=O)N1CC(CC)Oc2ccc(Cl)cc21 (stereo unspecified) | 44% (inactive)
89 | CC(=O)Nc1cc(-c2nc3cc(Cl)ccc3o2)ccc1C | 51% (inactive)
90 | Cc1ccc(C(=O)c2oc3ccccc3c2NC(=O)Cc2coc3c(C)c(C)ccc23)cc1 | 54% (inactive)
91 | CC(=O)c1cccc(Nc2cc(C)nc3nc(-c4ccccc4C)nn23)c1 | 90% (inactive)
